Data published in PubChem BioAssay (NCI).
Compounds without any hit were thinned out: in the full panel of roughly 79,000, 15% have a hit. Calls of active or inactive are those of the source. No stated cut-off is given here; in the data, active means growth inhibition above about 70%; inactive means the rest.

Experiments:
[1] = NCI Yeast Anticancer Drug Screen. Data for the rad52 strain (AID 147);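 further: 0% = growth of vehicle-treated control cultures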; conditions: S. cerevisiae rad52 mutant growth inhibition, hits give high values
Summary of the method: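 Vehicle-treated cultures served as the reference for growth inhibition of compound-exposed yeast bearing a DNA repair mutation.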

[2] = NCI Yeast Anticancer Drug Screen. Data for the wt1 strain (AID 149);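 further: 0% = growth of vehicle-treated wt1 cultures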; conditions: S. cerevisiae wt1 strain (SPY 50644) growth inhibition, hits give high values
Summary of the method: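 The wt1 strain was treated with compounds, and growth was compared with vehicle-treated cultures to give inhibition.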

[3] = NCI Yeast Anticancer Drug Screen. Data for the rad50EPP+ strain (AID 151);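 further: 0% = growth of vehicle-treated control cultures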; conditions: S. cerevisiae rad50 mutant strain, hits give high values
Summary of the method: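 In this screen, rad50EPP+ yeast were exposed to compounds. Growth inhibition was scored against vehicle-treated controls.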

[4] = NCI Yeast Anticancer Drug Screen. Data for the mgt1 strain (AID 153); conditions: S. cerevisiae mgt1 mutant growth inhibition, hits give high values
Summary of the method: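 mgt1 strain exposed; growth vs vehicle control recorded as inhibition.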

[5] = NCI Yeast Anticancer Drug Screen. Data for the rad50 strain (AID 155);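 further: 0% = growth of vehicle-only cultures of the same strain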; conditions: S. cerevisiae rad50 strain growth inhibition, hits give high values
Summary of the method: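 Cells are treated with compound, grown, and their growth is then scored against vehicle-only cultures of the same repair-deficient yeast strain.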

[6] = NCI Yeast Anticancer Drug Screen. Data for the mec2-1 strain (AID 157); conditions: S. cerevisiae mec2-1 strain, hits give high values
Summary of the method: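 Vehicle-treated cultures served as reference for growth inhibition of compound-exposed mec2-1 yeast.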

[7] = NCI Yeast Anticancer Drug Screen. Data for the rad14 strain (AID 159);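 further: 0% = growth of vehicle-treated control cultures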; conditions: S. cerevisiae rad14 strain growth inhibition, hits give high values
Summary of the method: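 Readout: yeast growth inhibition, referenced to vehicle-only cultures. Strain bears a defined alteration in DNA damage repair.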

[8] = NCI Yeast Anticancer Drug Screen. Data for the sgs1 mgt1 strain (AID 161);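 further: 0% = growth of cultures given vehicle only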; conditions: S. cerevisiae sgs1 mgt1 strain, hits give high values
Summary of the method: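 Read-out: growth inhibition vs vehicle controls. Cells: mutant yeast strain deficient in DNA damage repair.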

[9] = NCI Yeast Anticancer Drug Screen. Data for the CLN2oe strain (AID 163);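 further: 0% = growth of vehicle-only control cultures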; conditions: S. cerevisiae CLN2oe strain, hits give high values
Summary of the method: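 Inhibition relative to vehicle-treated yeast is reported. Cells: strain with genetic alteration in cell-cycle control, grown with compound.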

[10] = NCI Yeast Anticancer Drug Screen. Data for the cln2 rad14 strain (AID 165);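 further: 0% = growth equal to vehicle treated cultures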; conditions: S. cerevisiae cln2 rad14 strain, hits give high values
Summary of the method: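 Each compound was tested on cln2 rad14 yeast. Inhibition of growth was calculated against vehicle-exposed controls.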

[11] = NCI Yeast Anticancer Drug Screen. Data for the bub3 strain (AID 167); conditions: S. cerevisiae bub3 mutant strain, hits give high values
Summary of the method: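 Part of a panel of yeast mutants defective in DNA damage repair or cell cycle regulation. Each strain is grown with compound, and inhibition is calculated relative to solvent-treated cultures.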

[12] = NCI Yeast Anticancer Drug Screen. Data for the wt2 strain (AID 169);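 further: 0% = growth of vehicle-treated yeast cultures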; conditions: S. cerevisiae wt2 strain growth inhibition, hits give high values
Summary of the method: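 Inhibition of yeast growth was determined after compound treatment, normalised to controls receiving only vehicle.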

[13] = NCI Yeast Anticancer Drug Screen. Data for the mlh1 strain (AID 171);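 further: 0% = growth of vehicle-treated control cultures of the same strain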; conditions: S. cerevisiae mlh1 strain growth inhibition, hits give high values
Summary of the method: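 Vehicle-normalised growth inhibition of a repair- or checkpoint-altered yeast strain following compound treatment.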

[14] = NCI Yeast Anticancer Drug Screen. Data for the sgs1 strain (AID 173);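 further: 0% = growth of vehicle-only control cultures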; conditions: S. cerevisiae sgs1 mutant, hits give high values
Summary of the method: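 Screen format: yeast with repair or checkpoint alterations, compound exposure, growth read relative to vehicle.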

[15] = NCI Yeast Anticancer Drug Screen. Data for the mlh1 rad18 strain (AID 175); conditions: S. cerevisiae mlh1 rad18 strain growth inhibition, hits give high values
Summary of the method: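 Vehicle-treated cultures served as the reference for growth inhibition in a yeast strain carrying DNA damage repair alterations exposed to each compound.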

[16] = NCI Yeast Anticancer Drug Screen. Data for the rad18 strain (AID 177); conditions: S. cerevisiae rad18 mutant growth inhibition, hits give high values
Summary of the method: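 Test articles were incubated with altered yeast defective in DNA damage repair. Results are given as inhibition of growth versus vehicle.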

[17] = at 5.0 µM (retest, dose inferred, filed as 0.5)
[18] = at 50.0 µM (retest, dose inferred, filed as 5.0)

Measured: growth inhibition

CC(C)C(=O)CC(Sc1ccc(N)cc1)c1ccccc1 (stereo unspecified)
active: [1]; at 100.0 µM 83% | [5]; [18] 77% | [6]; [18] 88% | [8]; [18] 87% | [11]; at 1.2 µM 87% | [11]; at 3.7 µM 89% | [11]; [17] 89% | [11]; at 11.0 µM 90% | [11]; at 33.0 µM 91% | [11]; [18] 98% | [11]; at 50.0 µM 85.1% | [11]; at 100.0 µM 92% | [14]; at 100.0 µM 79% | [15]; [18] 85%
inactive: [1]; at 1.2 µM 2% | [1]; at 3.7 µM 8% | [1]; at 11.0 µM 23% | [1]; at 33.0 µM 47% | [2]; at 1.2 µM -4% | [2]; at 3.7 µM -4% | [2]; at 11.0 µM -1% | [2]; at 33.0 µM 10% | [2]; at 100.0 µM 18% | [3]; at 1.2 µM -5% | [3]; at 3.7 µM -4% | [3]; at 11.0 µM 1% | [3]; at 33.0 µM 6% | [3]; at 100.0 µM 8% | [4]; at 1.2 µM -2% | [4]; at 3.7 µM -5% | [4]; at 11.0 µM 27% | [4]; at 33.0 µM 32% | [4]; at 100.0 µM 58% | [5]; at 1.2 µM -1% | [5]; at 3.7 µM 1% | [5]; [17] -22% | [5]; at 11.0 µM -19% | [5]; at 33.0 µM 24% | [5]; at 50.0 µM 55.6% | [5]; at 100.0 µM 42% | [6]; at 1.2 µM 1% | [6]; at 3.7 µM -2% | [6]; [17] -2% | [6]; at 11.0 µM 10% | [6]; at 33.0 µM 27% | [6]; at 50.0 µM 36.5% | [6]; at 100.0 µM 40% | [7]; at 1.2 µM 1% | [7]; at 3.7 µM 2% | [7]; at 11.0 µM 6% | [7]; at 33.0 µM 25% | [7]; at 100.0 µM 46% | [8]; [17] -26% | [8]; at 50.0 µM 53% | [9]; at 1.2 µM -2% | [9]; at 3.7 µM -13% | [9]; at 11.0 µM -7% | [9]; at 33.0 µM 20% | [9]; at 100.0 µM 35% | [10]; [17] -3% | [10]; [18] 57% | [10]; at 50.0 µM 27.8% | [12]; at 1.2 µM -2% | [12]; at 3.7 µM -2% | [12]; at 11.0 µM 10% | [12]; at 33.0 µM 47% | [12]; at 100.0 µM 57% | [13]; at 1.2 µM 1% | [13]; at 3.7 µM -2% | [13]; at 11.0 µM 7% | [13]; at 33.0 µM 30% | [13]; at 100.0 µM 48% | [14]; at 1.2 µM 0% | [14]; at 3.7 µM 4% | [14]; at 11.0 µM 22% | [14]; at 33.0 µM 62% | [15]; [17] -19% | [15]; at 50.0 µM 42.5% | [16]; at 1.2 µM -8% | [16]; at 3.7 µM -2% | [16]; at 11.0 µM 12% | [16]; at 33.0 µM 30% | [16]; at 100.0 µM 52%

COc1cc([C@@H]2c3cc4c(cc3[C@@H](NC(=O)NO)[C@H]3COC(=O)[C@H]23)OCO4)cc(OC)c1O
inactive: [1]; at 1.2 µM -2% | [1]; at 3.7 µM 2% | [1]; at 11.0 µM 10% | [1]; at 33.0 µM 48% | [2]; at 1.2 µM -3% | [2]; at 3.7 µM -2% | [2]; at 11.0 µM 1% | [2]; at 33.0 µM -1% | [2]; at 100.0 µM 4% | [3]; at 1.2 µM -2% | [3]; at 3.7 µM 0% | [3]; at 11.0 µM 2% | [3]; at 33.0 µM 2% | [3]; at 100.0 µM 9% | [4]; at 1.2 µM -5% | [4]; at 3.7 µM -3% | [4]; at 11.0 µM -2% | [4]; at 33.0 µM 14% | [4]; at 100.0 µM 4% | [5]; at 1.2 µM 0% | [5]; at 3.7 µM 1% | [5]; [17] 13% | [5]; at 11.0 µM 10% | [5]; at 33.0 µM 47% | [6]; at 1.2 µM -1% | [6]; at 3.7 µM 1% | [6]; [17] 7% | [6]; at 11.0 µM 0% | [6]; at 33.0 µM 1% | [6]; [18] -13% | [6]; at 50.0 µM -12.1% | [6]; at 100.0 µM 17% | [7]; at 1.2 µM -4% | [7]; at 3.7 µM -4% | [7]; at 11.0 µM -6% | [7]; at 33.0 µM -2% | [7]; at 100.0 µM 8% | [8]; [17] -2% | [8]; [18] 2% | [8]; at 50.0 µM -3.9% | [9]; at 1.2 µM -2% | [9]; at 3.7 µM -7% | [9]; at 11.0 µM -1% | [9]; at 33.0 µM -12% | [9]; at 100.0 µM 0% | [10]; [17] 6% | [10]; [18] 9% | [10]; at 50.0 µM 1.4% | [11]; at 1.2 µM -3% | [11]; at 3.7 µM -3% | [11]; [17] 3% | [11]; at 11.0 µM -2% | [11]; at 33.0 µM -4% | [11]; [18] -13% | [11]; at 50.0 µM -5.95% | [11]; at 100.0 µM -3% | [12]; at 1.2 µM 0% | [12]; at 3.7 µM 0% | [12]; at 11.0 µM 3% | [12]; at 33.0 µM 2% | [12]; at 100.0 µM 5% | [13]; at 1.2 µM 0% | [13]; at 3.7 µM -2% | [13]; at 11.0 µM 1% | [13]; at 33.0 µM 2% | [13]; at 100.0 µM 7% | [14]; at 1.2 µM -1% | [14]; at 3.7 µM 1% | [14]; at 11.0 µM 3% | [14]; at 33.0 µM 3% | [14]; at 100.0 µM 12% | [15]; [17] 5% | [15]; [18] -14% | [15]; at 50.0 µM 12.7% | [16]; at 1.2 µM -2% | [16]; at 3.7 µM -1% | [16]; at 11.0 µM 17% | [16]; at 33.0 µM -1% | [16]; at 100.0 µM 8%
active: [1]; at 100.0 µM 88% | [5]; [18] 79% | [5]; at 50.0 µM 71.5% | [5]; at 100.0 µM 86%
